Assay results from PubChem BioAssay AID1159580 (chemical genetic matrix, 2015).
About 2,000 (36%) of roughly 5,500 compounds were called active. Not shown: some 18% with an inconclusive outcome. Cut-off read from the data, not from the text of the source: active = normalized growth mostly below about 0.91 (no sharp cut-off); inconclusive = no clear call, values can overlap the other calls; inactive = mostly above about 0.92. Some of the results follow.

Experiment: chemical genetic growth profiling, strain panel (AID 1159580);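 note: tested at 20 µM; growth read once vehicle control cultures reached saturation at 30 °C; 1 = growth at the plate median or of vehicle wells; lower values mean less growth of the strain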
Settings: growth OD

Measured: normalized growth

CC(=O)O[C@@H]1CC2C(C)(C)[C@H](O)C=C[C@]2(C)C2CC[C@]3(C)C(=CC(=O)O[C@H]3c3ccoc3)[C@@]21C (stereo partly specified)
inactive: S. cerevisiae deletion strains, locus YAL021C, strain ccr4, stronger effect = lower value 0.971 | S. cerevisiae deletion strains, locus YAL026C, strain drs2, stronger effect = lower value 0.983 | S. cerevisiae deletion strains, locus YAL030W, strain snc1, stronger effect = lower value 0.974 | S. cerevisiae deletion strains, locus YBL061C, strain skt5, stronger effect = lower value 0.987 | S. cerevisiae deletion strains, locus YBR009C, strain hhf1, stronger effect = lower value 0.984 | S. cerevisiae deletion strains, locus YBR021W, strain FUR4, stronger effect = lower value 0.987 | S. cerevisiae deletion strains, locus YBR023C, strain chs3, stronger effect = lower value 0.993 | S. cerevisiae deletion strains, locus YBR171W, strain sec66, stronger effect = lower value 0.988 | S. cerevisiae deletion strains, locus YBR229C, strain ROT2, stronger effect = lower value 0.996 | S. cerevisiae deletion strains, locus YBR231C, strain swc5, stronger effect = lower value 0.99 | S. cerevisiae deletion strains, locus YBR279W, strain paf1, stronger effect = lower value 0.99 | S. cerevisiae deletion strains, locus YCL011C, strain gbp2, stronger effect = lower value 0.996 | S. cerevisiae deletion strains, locus YCL016C, strain dcc1, stronger effect = lower value 0.995 | S. cerevisiae deletion strains, locus YCL029C, strain bik1, stronger effect = lower value 1.01 | S. cerevisiae deletion strains, locus YCL061C, strain MRC1, stronger effect = lower value 1 | S. cerevisiae deletion strains, locus YCL069W, strain vba3, stronger effect = lower value 0.994 | S. cerevisiae deletion strains, locus YCR088W, strain abp1, stronger effect = lower value 0.983 | S. cerevisiae deletion strains, locus YDL005C, strain med2, stronger effect = lower value 0.967 | S. cerevisiae deletion strains, locus YDL035C, strain GPR1, stronger effect = lower value 1.03 | S. cerevisiae deletion strains, locus YDL040C, strain nat1, stronger effect = lower value 0.983 | S. cerevisiae deletion strains, locus YDL074C, strain BRE1, stronger effect = lower value 0.999 | S. cerevisiae deletion strains, locus YDL101C, strain DUN1, stronger effect = lower value 1.01 | S. cerevisiae deletion strains, locus YDL185W, strain tfp1, stronger effect = lower value 1.01 | S. cerevisiae deletion strains, locus YDL192W, strain arf1, stronger effect = lower value 1.01 | S. cerevisiae deletion strains, locus YDR001C, strain nth1, stronger effect = lower value 0.976 | S. cerevisiae deletion strains, locus YDR069C, strain doa4, stronger effect = lower value 0.978 | S. cerevisiae deletion strains, locus YDR101C, strain arx1, stronger effect = lower value 1.02 | S. cerevisiae deletion strains, locus YDR137W, strain rgp1, stronger effect = lower value 0.956 | S. cerevisiae deletion strains, locus YDR159W, strain sac3, stronger effect = lower value 0.962 | S. cerevisiae deletion strains, locus YDR162C, strain NBP2, stronger effect = lower value 1.02 | S. cerevisiae deletion strains, locus YDR195W, strain ref2 0.969 | S. cerevisiae deletion strains, locus YDR297W, strain sur2, stronger effect = lower value 0.973 | S. cerevisiae deletion strains, locus YDR318W, strain mcm21, stronger effect = lower value 1 | S. cerevisiae deletion strains, locus YDR334W, strain swr1, stronger effect = lower value 0.972 | S. cerevisiae deletion strains, locus YDR335W, strain msn5, stronger effect = lower value 0.975 | S. cerevisiae deletion strains, locus YDR388W, stronger effect = lower value 1 | S. cerevisiae deletion strains, locus YDR392W, strain spt3, stronger effect = lower value 0.989 | S. cerevisiae deletion strains, locus YDR502C, strain sam2, stronger effect = lower value 1.01 | S. cerevisiae deletion strains, locus YEL003W, strain gim4, stronger effect = lower value 0.985 | S. cerevisiae deletion strains, locus YEL037C, strain rad23, stronger effect = lower value 0.984 | S. cerevisiae deletion strains, locus YEL061C, strain CIN8 (second series), stronger effect = lower value 0.988 | S. cerevisiae deletion strains, locus YEL061C, strain CIN8, stronger effect = lower value 1 | S. cerevisiae deletion strains, locus YER015W, strain faa2, stronger effect = lower value 0.991 | S. cerevisiae deletion strains, locus YER016W, strain bim1, stronger effect = lower value 0.993 | S. cerevisiae deletion strains, locus YER110C, stronger effect = lower value 0.996 | S. cerevisiae deletion strains, locus YER111C, strain swi4, stronger effect = lower value 0.975 | S. cerevisiae deletion strains, locus YER155C, strain BEM2 (second series), stronger effect = lower value 0.985 | S. cerevisiae deletion strains, locus YER155C, strain BEM2, stronger effect = lower value 0.997 | S. cerevisiae deletion strains, locus YER167W, strain BCK2, stronger effect = lower value 1.01 | S. cerevisiae deletion strains, locus YFR010W, strain ubp6, stronger effect = lower value 0.97 | S. cerevisiae deletion strains, locus YGL078C, strain dbp3, stronger effect = lower value 1 | S. cerevisiae deletion strains, locus YGL086W, strain mad1, stronger effect = lower value 0.993 | S. cerevisiae deletion strains, locus YGL167C, strain pmr1, stronger effect = lower value 0.987 | S. cerevisiae deletion strains, locus YGL173C, strain kem1, stronger effect = lower value 0.977 | S. cerevisiae deletion strains, locus YGL227W, strain vid30, stronger effect = lower value 0.989 | S. cerevisiae deletion strains, locus YGL240W, strain doc1, stronger effect = lower value 0.993 | S. cerevisiae deletion strains, locus YGL248W, strain PDE1, stronger effect = lower value 1.01 | S. cerevisiae deletion strains, locus YGL253W, strain hxk2, stronger effect = lower value 0.985 | S. cerevisiae deletion strains, locus YGR135W, strain pre9, stronger effect = lower value 1 | S. cerevisiae deletion strains, locus YGR229C, strain SMI1, stronger effect = lower value 1.04 | S. cerevisiae deletion strains, locus YGR252W, strain gcn5, stronger effect = lower value 0.97 | S. cerevisiae deletion strains, locus YHR013C, strain ard1, stronger effect = lower value 0.98 | S. cerevisiae deletion strains, locus YHR027C, strain rpn1, stronger effect = lower value 0.994 | S. cerevisiae deletion strains, locus YHR030C, strain SLT2, stronger effect = lower value 1.01 | S. cerevisiae deletion strains, locus YHR079C, strain IRE1 (second series), stronger effect = lower value 1 | S. cerevisiae deletion strains, locus YHR094C, strain hxt1, stronger effect = lower value 1 | S. cerevisiae deletion strains, locus YHR129C, strain ARP1, stronger effect = lower value 1.01 | S. cerevisiae deletion strains, locus YHR142W, strain chs7, stronger effect = lower value 0.993 | S. cerevisiae deletion strains, locus YHR200W, strain rpn10, stronger effect = lower value 1 | S. cerevisiae deletion strains, locus YIL066C, strain RNR3, stronger effect = lower value 1 | S. cerevisiae deletion strains, locus YIL073C, strain SPO22, stronger effect = lower value 1.01 | S. cerevisiae deletion strains, locus YIL125W, strain kgd1, stronger effect = lower value 0.99 | S. cerevisiae deletion strains, locus YIR030C, strain dcg1, stronger effect = lower value 0.997 | S. cerevisiae deletion strains, locus YJL092W, strain hpr5, stronger effect = lower value 0.984 | S. cerevisiae deletion strains, locus YJL095W, strain BCK1 (second series), stronger effect = lower value 0.981 | S. cerevisiae deletion strains, locus YJL095W, strain BCK1, stronger effect = lower value 1.02 | S. cerevisiae deletion strains, locus YJL115W, strain asf1, stronger effect = lower value 0.964 | S. cerevisiae deletion strains, locus YJL129C, strain trk1, stronger effect = lower value 0.988 | S. cerevisiae deletion strains, locus YJL134W, strain LCB3, stronger effect = lower value 1.01 | S. cerevisiae deletion strains, locus YJL154C, strain vps35, stronger effect = lower value 0.981 | S. cerevisiae deletion strains, locus YJL164C, strain tpk1, stronger effect = lower value 0.991 | S. cerevisiae deletion strains, locus YJL166W, strain qcr8, stronger effect = lower value 0.993 | S. cerevisiae deletion strains, locus YJL168C, strain set2, stronger effect = lower value 0.99 | S. cerevisiae deletion strains, locus YJL187C, strain SWE1 (second series), stronger effect = lower value 1.01 | S. cerevisiae deletion strains, locus YJL187C, strain SWE1, stronger effect = lower value 0.986 | S. cerevisiae deletion strains, locus YKL009W, strain mrt4, stronger effect = lower value 0.993 | S. cerevisiae deletion strains, locus YKL068W, stronger effect = lower value 1.01 | S. cerevisiae deletion strains, locus YKL085W, strain MDH1 (second series), stronger effect = lower value 0.997 | S. cerevisiae deletion strains, locus YKL085W, strain MDH1, stronger effect = lower value 0.997 | S. cerevisiae deletion strains, locus YKL160W, strain elf1, stronger effect = lower value 0.992 | S. cerevisiae deletion strains, locus YKL190W, strain CNB1, stronger effect = lower value 1.01 | S. cerevisiae deletion strains, locus YKR001C, strain vps1, stronger effect = lower value 1 | S. cerevisiae deletion strains, locus YKR026C, strain gcn3, stronger effect = lower value 0.99 | S. cerevisiae deletion strains, locus YKR091W, strain srl3, stronger effect = lower value 0.99 | S. cerevisiae deletion strains, locus YLL001W, strain dnm1, stronger effect = lower value 0.983 | S. cerevisiae deletion strains, locus YLL026W, stronger effect = lower value 0.987 | S. cerevisiae deletion strains, locus YLL041C, strain sdh2, stronger effect = lower value 0.985 | S. cerevisiae deletion strains, locus YLR027C, strain aat2, stronger effect = lower value 0.979 | S. cerevisiae deletion strains, locus YLR039C, strain RIC1, stronger effect = lower value 1.07 | S. cerevisiae deletion strains, locus YLR058C, strain SHM2, stronger effect = lower value 1 | S. cerevisiae deletion strains, locus YLR102C, strain apc9, stronger effect = lower value 0.998 | S. cerevisiae deletion strains, locus YLR221C, strain rsa3, stronger effect = lower value 0.993 | S. cerevisiae deletion strains, locus YLR258W, strain gsy2, stronger effect = lower value 0.998 | S. cerevisiae deletion strains, locus YLR262C, strain YPT6 (second series), stronger effect = lower value 0.978 | S. cerevisiae deletion strains, locus YLR268W, strain sec22, stronger effect = lower value 0.997 | S. cerevisiae deletion strains, locus YLR320W, strain mms22, stronger effect = lower value 0.991 | S. cerevisiae deletion strains, locus YLR342W, strain FKS1 (second series), stronger effect = lower value 1.01 | S. cerevisiae deletion strains, locus YLR342W, strain FKS1, stronger effect = lower value 0.991 | S. cerevisiae deletion strains, locus YLR357W, strain rsc2, stronger effect = lower value 0.947 | S. cerevisiae deletion strains, locus YLR370C, strain arc18, stronger effect = lower value 0.992 | S. cerevisiae deletion strains, locus YLR371W, strain rom2, stronger effect = lower value 1 | S. cerevisiae deletion strains, locus YLR384C, strain iki3, stronger effect = lower value 1 | S. cerevisiae deletion strains, locus YLR418C, strain cdc73, stronger effect = lower value 0.98 | S. cerevisiae deletion strains, locus YML016C, strain PPZ1, stronger effect = lower value 1 | S. cerevisiae deletion strains, locus YML032C, strain rad52, stronger effect = lower value 0.991 | S. cerevisiae deletion strains, locus YML120C, strain ndi1, stronger effect = lower value 0.994 | S. cerevisiae deletion strains, locus YML124C, strain tub3, stronger effect = lower value 1 | S. cerevisiae deletion strains, locus YMR058W, strain fet3, stronger effect = lower value 0.974 | S. cerevisiae deletion strains, locus YMR078C, strain ctf18, stronger effect = lower value 0.992 | S. cerevisiae deletion strains, locus YMR125W, strain sto1, stronger effect = lower value 0.978 | S. cerevisiae deletion strains, locus YMR129W, stronger effect = lower value 0.999 | S. cerevisiae deletion strains, locus YMR205C, strain PFK2, stronger effect = lower value 0.98 | S. cerevisiae deletion strains, locus YMR223W, strain ubp8, stronger effect = lower value 1 | S. cerevisiae deletion strains, locus YMR231W, strain pep5, stronger effect = lower value 0.967 | S. cerevisiae deletion strains, locus YMR307W, strain GAS1, stronger effect = lower value 0.99 | S. cerevisiae deletion strains, locus YNL067W, strain RPL9B, stronger effect = lower value 1.02 | S. cerevisiae deletion strains, locus YNL071W, strain lat1, stronger effect = lower value 0.991 | S. cerevisiae deletion strains, locus YNL128W, strain TEP1, stronger effect = lower value 1.02 | S. cerevisiae deletion strains, locus YNL209W, strain ssb2, stronger effect = lower value 0.998 | S. cerevisiae deletion strains, locus YNL233W, strain BNI4, stronger effect = lower value 1.02 | S. cerevisiae deletion strains, locus YNL248C, strain rpa49, stronger effect = lower value 0.966 | S. cerevisiae deletion strains, locus YNL250W, strain rad50, stronger effect = lower value 0.996 | S. cerevisiae deletion strains, locus YNL271C, strain bni1, stronger effect = lower value 1 | S. cerevisiae deletion strains, locus YNL298W, strain CLA4, stronger effect = lower value 1.01 | S. cerevisiae deletion strains, locus YNL307C, strain MCK1, stronger effect = lower value 0.995 | S. cerevisiae deletion strains, locus YNL322C, strain KRE1 (second series), stronger effect = lower value 1 | S. cerevisiae deletion strains, locus YNL322C, strain KRE1, stronger effect = lower value 1.01 | S. cerevisiae deletion strains, locus YNR049C, strain mso1, stronger effect = lower value 0.987 | S. cerevisiae deletion strains, locus YNR052C, strain pop2, stronger effect = lower value 0.995 | S. cerevisiae deletion strains, locus YOL012C, strain htz1 1.25 | S. cerevisiae deletion strains, locus YOL147C, strain pex11, stronger effect = lower value 0.996 | S. cerevisiae deletion strains, locus YOR001W, strain rrp6, stronger effect = lower value 0.984 | S. cerevisiae deletion strains, locus YOR061W, strain CKA2, stronger effect = lower value 0.997 | S. cerevisiae deletion strains, locus YOR069W, strain VPS5, stronger effect = lower value 1 | S. cerevisiae deletion strains, locus YOR070C, strain gyp1, stronger effect = lower value 1.01 | S. cerevisiae deletion strains, locus YOR080W, strain dia2, stronger effect = lower value 0.995 | S. cerevisiae deletion strains, locus YOR083W, strain WHI5, stronger effect = lower value 0.994 | S. cerevisiae deletion strains, locus YOR106W, strain vam3, stronger effect = lower value 0.99 | S. cerevisiae deletion strains, locus YOR136W, strain idh2, stronger effect = lower value 1 | S. cerevisiae deletion strains, locus YOR144C, strain elg1, stronger effect = lower value 0.999 | S. cerevisiae deletion strains, locus YOR184W, strain ser1, stronger effect = lower value 1.01 | S. cerevisiae deletion strains, locus YOR265W, strain rbl2, stronger effect = lower value 0.979 | S. cerevisiae deletion strains, locus YOR270C, strain vph1, stronger effect = lower value 0.914 | S. cerevisiae deletion strains, locus YOR290C, strain snf2, stronger effect = lower value 1 | S. cerevisiae deletion strains, locus YOR316C, strain cot1, stronger effect = lower value 0.999 | S. cerevisiae deletion strains, locus YPL051W, strain arl3, stronger effect = lower value 0.995 | S. cerevisiae deletion strains, locus YPL078C, strain atp4, stronger effect = lower value 0.989 | S. cerevisiae deletion strains, locus YPL106C, strain sse1, stronger effect = lower value 0.998 | S. cerevisiae deletion strains, locus YPL240C, strain hsp82, stronger effect = lower value 0.995 | S. cerevisiae deletion strains, locus YPL241C, strain CIN2, stronger effect = lower value 1.01 | S. cerevisiae deletion strains, locus YPR119W, strain clb2, stronger effect = lower value 0.994 | S. cerevisiae deletion strains, locus YPR141C, strain kar3, stronger effect = lower value 0.993 | S. cerevisiae deletion strains, locus YPR163C, strain tif3, stronger effect = lower value 0.994 | S. cerevisiae deletion strains, locus YPR167C, strain met16, stronger effect = lower value 0.996 | S. cerevisiae deletion strains, strain wtn01, stronger effect = lower value 1 | S. cerevisiae strains, strain wild type, stronger effect = lower value 1.02
